High-throughput results as filed in PubChem BioAssay.
GASC-1 inh: human JMJD2C demethylase inhibition. Q9H3R0. GST-JMJD2C(1-420) H3K9me3 demethylation, DELFIA europium. inhibition, % at 2.35 µM. actives 0.069% (n = 330,000);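 active means more than half of a compound's replicate wells show inhibition beyond 50%, single wells judged on their own value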;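 further: signal counts dimethyl H3K9 product captured on neutravidin plate; 0% = median of DMSO wells and 100% = 0.3 times that DMSO median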
MEX-5 binding: C. elegans MEX-5 TCR-2 RNA binding activity. Q9XUB2. MEX-5/FITC-TCR2 RNA binding, fluorescence polarization; stronger effect = lower value. activity score (negative = inhibition of binding), % at 10 µM. actives 0.38% (n = 300,000);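 active means inhibition past about -25% in most replicates, and total fluorescence under double the plate's negative control median, limit read from the data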;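 further: 0% = DMSO and -100% = 5 µM competing unlabeled TCR2 RNA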
HTR2A ag: activates the mouse 5-HT2A serotonin receptor. P35363. AID 624169. actives 0.66% (n = 360,000). CHO-K1 mHTR2A beta-arrestin complementation, luminescence; percent of 30 µM serotonin response. activation, % at 7.6 µM;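 active means activation above a run cutoff, the mean activation of all tested compounds plus 3 SD, cut at about 14% in these data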;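 further: 0% = plate median of compound wells and 100% = 30 µM serotonin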
Target sequence (P35363 whole entry, looked up): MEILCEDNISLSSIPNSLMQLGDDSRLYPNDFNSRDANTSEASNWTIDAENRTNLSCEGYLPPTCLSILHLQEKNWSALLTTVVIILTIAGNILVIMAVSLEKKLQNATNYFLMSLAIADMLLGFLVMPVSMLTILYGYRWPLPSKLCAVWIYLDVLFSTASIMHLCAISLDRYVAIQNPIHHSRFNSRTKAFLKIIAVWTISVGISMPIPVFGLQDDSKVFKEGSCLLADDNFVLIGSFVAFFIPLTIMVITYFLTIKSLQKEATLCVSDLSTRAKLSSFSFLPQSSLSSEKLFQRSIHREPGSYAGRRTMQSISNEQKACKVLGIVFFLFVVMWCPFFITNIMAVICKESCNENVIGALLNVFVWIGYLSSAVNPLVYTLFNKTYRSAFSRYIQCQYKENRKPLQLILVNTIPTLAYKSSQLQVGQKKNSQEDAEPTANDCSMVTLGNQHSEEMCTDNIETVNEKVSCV
Granule exo inh: blocks lytic granule exocytosis. TALL-104 LAMP-1 surface exposure, flow cytometry; cells stimulated with thapsigargin and PMA. inhibition, % at 10 µM. actives 0.66% (n = 360,000);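 active means inhibition above about 55%, limit read from the data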
VLA-4 inh: inhibition in a human VLA-4 binding assay | P13612 | inhibition, % (about 7 µM as worked out from the volumes in the protocol) | AID 2557 | VLA-4 expressing cells, ligand binding flow cytometry | actives 0.2% (n = 330,000); in the data active means inhibition above about 50%
V-ATPase pHluor: regulators of yeast V-ATPase proton transport | actives 0.37% (n = 350,000) | S. cerevisiae, pHLuorin cytosolic pH fluorescence | AID 504577 | response, % at 10 µM; in the data active means response mostly above about 7.3%, no sharp cut-off; inactive means mostly below about 5.4%; further: actives read high
VLA-4 mod pick: human VLA-4 allosteric modulation in cherry picked compounds | shares compounds with VLA-4 inh | actives 2% (n = 1,300) | U937 cells, HUTS-21 LIBS mAb binding, flow cytometry; LDV ligand present at threefold Kd | inhibition, % at 6.7 µM; in the data active means inhibition above about 40%;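 further: 0% = ligand without compound and 100% = no ligand background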
* marks the source's active call; other numbers are inactive results; · = no result given. Only some compounds are listed: those with a hit (about 2.2% of all), similar ones and a draw of the others.

SMILES	GASC-1 inh	MEX-5 binding	HTR2A ag	Granule exo inh	VLA-4 inh	V-ATPase pHluor	VLA-4 mod pick
COCCN(Cc1cc2cc3c(cc2nc1Cl)OCO3)C(=O)Nc1ccc(OC)cc1	6.5	0.8	8.9	-1.4	53.8*	3.5	-9.5
COc1ccc(S(=O)(=O)Nc2c(F)cccc2F)cc1	0.8	0.1	3.6	0.0	23.1	-0.6	1.2
O=c1c2[nH]c3cccc(Cl)c3c2ncn1Cc1ccco1	-19.1	-1.1	-0.7	-0.1	-1.1	4.0	13.7
CCOC(=O)C1=C(C)C2C3C(=O)N(c4ccc(C)cc4C)C(=O)C3C1(C)C1C(=O)N(c3ccc(C)cc3C)C(=O)C21 (centres undefined)	5.1	1.2	-1.3	-1.0	43.0	0.5	-8.5
O=C(Nc1cccc(Cl)c1)Nc1cccc(C(=O)O)c1	-40.8	-1.8	1.7	-4.3	-0.1	-3.3	5.1
O=C(c1ccco1)N1CCN(C(=O)c2cc(-c3ccncc3)nc3ccc(Br)cc23)CC1	-7.6	-3.8	6.2	3.1	-1.0	-2.3	2.4
COc1ccc(-n2c(C)c(C)c3c(NCCN(C)C)ncnc32)cc1	-15.3	0.7	-4.4	-6.8	11.9	0.7	·
CC(CCc1ccccn1)C(=O)C(C)CCc1ccccn1 (centres undefined)	·	·	-0.4	18.1	·	1.0	·
O=C(COC(=O)c1ccc(O)cc1)Nc1cc(C(F)(F)F)ccc1Cl	-2.6	-1.9	-5.8	-0.9	-1.1	-1.2	·
CCc1ccc([C@@H]2CC(=O)[C@@H]3CN(S(=O)(=O)c4ccccc4)[C@H](c4ccc(OC)cc4)C[C@@H]3N2S(=O)(=O)c2ccc(C)cc2)cc1	·	·	-1.9	-1.7	·	·	·
COc1ccc(-c2nc(CS(=O)CC(=O)NCc3ccc4c(c3)OCO4)c(C)o2)cc1OC (centres undefined)	-1.1	0.7	4.0	7.8	-2.0	-3.4	·
Cc1ccn2c(NC3CCCCC3)c(-c3cccc(SC4CCCCC4)c3)nc2c1	-6.0	·	-5.3	6.7	14.3	-2.9	·
Cc1nc(NC(=O)c2ccc(-c3cc4ccccc4oc3=O)cc2)ccc1Br	7.1	1.9	-15.6	-3.3	43.3	-2.7	6.2
CC(C)C[C@H]1CN=C(N(C)C)N1CC1CCCCCC1	-0.2	·	-3.4	15.0	45.7	-5.5	·
CCC(C)Nc1nc2c(c(=O)n(C)c(=O)n2C)n1Cc1ccc(Cl)cc1 (centres undefined)	-2.2	3.6	5.9	7.0	-2.3	1.5	·
O=C(Cc1ccccc1)NCC(=O)OCC(=O)c1ccc(Cl)cc1	5.7	0.9	-3.2	0.7	17.3	0.9	·
Cc1cccc2c1NC(=O)/C2=C\C(=O)c1cccs1	-19.0	-1.1	-4.8	4.4	19.2	-0.2	·
CCc1nnc(NC(=O)CCC(=O)N2CCN(Cc3ccc(Cl)cc3)CC2)s1	30.9	-2.8	0.3	4.1	1.9	3.4	·
CCCNC(=O)c1onc(CSc2ccc(Cl)cc2)c1C(=O)NCCC(C)C	10.2	2.2	-3.1	1.0	-12.4	-1.1	·
Cc1c(/C=N/NC(=O)c2cccs2)c2ccccc2n1Cc1ccccc1Cl	-5.5	-3.1	-1.8	-2.6	1.4	3.1	·
CN1CCN(C(=O)c2cc3ccccc3oc2=O)CC1	-5.8	0.1	5.7	-3.7	-3.5	4.6	·
COc1cc(NC(=O)c2cc(S(=O)(=O)N3CCCCC3)ccc2N2CCOCC2)cc(OC)c1OC	·	·	3.4	1.2	·	-0.5	0.0
COc1ccccc1CC(=O)OC(C)C(=O)Nc1ccc(S(=O)(=O)N2CCCCC2)cc1 (centres undefined)	0.4	·	-11.9	-0.3	54.0*	-2.5	-0.2
O=C(c1cc(-c2ccco2)nc2ccccc12)N1CCN(Cc2ccccc2)CC1	-0.4	·	-7.0	3.4	5.4	0.1	-2.9
CCOc1ccc(N(C(=O)c2cnsn2)C(C(=O)NC2CCCCC2)c2ccncc2)cc1 (centres undefined)	34.0	-1.1	1.7	1.7	-1.6	3.9	·
SMILES	GASC-1 inh	MEX-5 binding	HTR2A ag	Granule exo inh	VLA-4 inh	V-ATPase pHluor	VLA-4 mod pick
Cn1nnnc1SCC(=O)N1CCN(S(=O)(=O)c2ccccc2)CC1	3.0	1.6	-1.4	17.7	50.6*	1.8	5.3
COC(=O)C1=C(C)N(CCCC(=O)O)C(=O)NC1c1ccc(Cl)cc1 (centres undefined)	-8.5	1.1	1.9	16.9	6.5	-1.8	·
CCOC(=O)c1c(NC(=O)C2c3ccccc3Oc3ccccc32)sc(C(N)=O)c1C	-8.5	0.2	-3.5	1.0	13.9	-2.8	15.0
O=C(O)c1cc(N/C(=N\S(=O)(=O)c2ccc(F)cc2)c2ccccc2)ccc1O	·	·	-7.6	-2.6	·	2.9	·
C=CCNC(=O)c1ccccc1NC(=O)COc1ccc(OC)cc1	5.3	-1.6	6.0	1.5	7.0	0.9	1.8
NNC(=O)Cn1nc(Cc2ccccc2)n(N)c1=O	-3.6	·	2.3	-3.8	-13.6	-2.2	·
COc1ccc2sc(-c3ccccc3OC)c(-c3ccc(OCCN(C)C)cc3)c2c1	·	·	0.1	24.2	·	-1.2	-3.9
CCOC(=O)N1CCC(N2Cc3cccc(C(=O)NCc4ccc(C)cc4)c3C2=O)CC1	-10.3	-0.5	-0.6	11.6	50.1*	0.8	13.5
Cc1ccc(S(=O)(=O)N2[C@@H](c3cccc(C)c3)C(C(=O)O)=C[C@H]2CC2CCCC2)cc1	26.3	·	0.8	-2.5	9.0	4.5	-2.8
O=C1N=c2ccccc2=C1c1[nH]c(=S)[nH]c1O	4.6	-0.2	-5.8	-1.1	-9.1	1.6	·
O=C(O)c1ccc(OCc2cn3ccccc3n2)cc1	-4.6	2.7	8.9	-3.5	8.3	-2.1	·
O=C(CCc1ccc(S(=O)(=O)N2CCOCC2)cc1)Nc1ccccc1F	-4.6	·	-1.2	1.0	56.2*	-0.4	2.0
CCN(C(=O)Cn1c(=O)oc2ccccc21)c1cccc(C(F)(F)F)c1	-5.4	3.3	-3.4	3.0	-9.6	-0.1	9.1
COC(=O)c1cc(C(=O)Nc2cc(C)on2)cc([N+](=O)[O-])c1	-1.2	-1.6	-1.3	-2.3	4.5	0.6	·
O=C1CC(NS(=O)(=O)c2cc(F)ccc2F)CN1c1ccc2c(c1)OCCO2 (centres undefined)	-19.7	-1.0	5.7	12.7	-11.6	-5.4	·
O=c1oc(CCCO)cc2ccc(/C=C/c3cccc([N+](=O)[O-])c3)cc12	2.3	·	1.1	3.8	0.0	-0.9	·
CCS(=O)(=O)Nc1ccc(-c2ccc(NS(=O)(=O)CC)c(OC)c2)cc1OC	-0.1	-1.4	-3.5	1.1	-3.3	-1.5	·
CCOC(=O)c1[nH]c2ccccc2c1NC(C)=O	-1.6	-0.5	-0.3	4.4	67.6*	2.6	-3.9
CCN1CCN(c2nc(Nc3cccc(OC)c3)nc(N)c2[N+](=O)[O-])CC1	-20.5	-0.4	-4.5	-4.3	43.6	-1.2	-28.2
CCCCN(CCCC)CCNC(=O)c1cn(CC)c2ccc(S(=O)(=O)N3CCCC3)cc2c1=O	-4.4	0.6	3.4	-1.1	2.9	4.5	·
COc1ccc(-c2ccc3c(c2)S(=O)(=O)c2cccc(C(=O)O)c2C3=O)cc1OC	·	·	5.9	-7.1	-4.4	-6.2	·
